# Experimental data taken from ChEMBL document CHEMBL3988442, “University of Dundee, Small-Polar-MMV Screening Library” (2021).
# In all, about 66,000 compounds went through this assay and about 960 (1.5%) showed an effect of 50% or more. Many of the other results were omitted from the sample, so strong results are more common in it than they were.
# Tested on: Trypanosoma brucei
# Assay: Trypanosoma brucei 72 hour study
# Format: functional, organism-based
# Parameters: scale not given: in the data most compounds retested in dose-response had high values
compound,measurement,setting,value
COc1ccc(CNC(=O)Nc2cccnc2N2CCCC2)cc1OC,Percent Effect,"30.3 µM, […]",-31.53%
COc1ccc(CNC(=O)Nc2cccnc2N2CCCC2)cc1O,Percent Effect,"30 µM, 30.03 µM",51.01%
COc1ccc(CNC(=O)Nc2cccnc2N2CCCC2)cc1,Percent Effect,"30.3 µM, […]",-33.31%
CC1CCN(CC(=O)NC2CCN(C(C)c3ccccc3)CC2)CC1.Cl (stereo not given),Percent Effect,"30.3 µM, […]",21.99%
COc1ccc(CN2CCC3(CC2)CCN(c2cnn(C)c2)C3=O)cc1.O=C(O)C(F)(F)F,Percent Effect,"30 µM, 30.03 µM",29.53%
CN(Cc1n[nH]c2c1CCC2)c1nc(C2CCCC2)nc2c1CNC2,Percent Effect,"30 µM, 30.03 µM",-1.405%
CN(C)c1nc2c(c(N(C)Cc3n[nH]c4c3CCCC4)n1)CCNCC2,Percent Effect,"30 µM, 30.03 µM",21.59%
CN(Cc1n[nH]c2c1CCCC2)c1nc(C2CC2)nc2c1CCNCC2,Percent Effect,"30 µM, 30.03 µM",53.53%
O=C(C1CCCN(C2CCOCC2)C1)N1Cc2ccccc2C1 (stereo not given),Percent Effect,"30 µM, 30.03 µM",-36.54%
O=C(CN1CCC2(CCCCC2)C1)NCC(F)(F)F,Percent Effect,"30.3 µM, […]",100.3%
CC(C)(C)C(O)CN1CCN(CC(=O)NCC(F)(F)F)CC1 (stereo not given),Percent Effect,"30 µM, 30.03 µM",-50.05%
O=C(CN1CCSC2(CCCCC2)C1)NCC(F)(F)F,Percent Effect,"30.3 µM, […]",27.46%
CCNC(=O)[C@@H]1C[C@H](N)CN1C(=O)c1c[nH]c2ccccc12,Percent Effect,"30.3 µM, […]",-39.66%
Cc1cc2c(cc1Cl)C=CC1(CCN(CC(=O)N3CCOCC3)CC1)O2,Percent Effect,"30.3 µM, […]",-3.407%
Cc1cc2c(cc1Cl)C=CC1(CCN(CC(=O)N3CCCC3)CC1)O2,Percent Effect,"30.3 µM, […]",-16.81%
CCN(CC)C(=O)CN1CCC2(C=Cc3cc(Cl)c(C)cc3O2)CC1,Percent Effect,"30.3 µM, […]",99.22%
CNC(=O)N1C[C@H]2C[C@H](C(=O)NCc3cccnc3)[C@@H](C1)O2.O=C(O)C(F)(F)F,Percent Effect,"30 µM, 30.03 µM",41.37%
Cc1noc(C)c1C(=O)N1CCC(c2[nH]ncc2S(C)(=O)=O)C1 (stereo not given),Percent Effect,"30.3 µM, […]",-19.64%
CN(CC1CCOCC1)C(C(=O)O)c1cccc(F)c1F (stereo not given),Percent Effect,"30 µM, 30.03 µM",-18.13%
Clc1ccccc1CCN1CCN(c2ccc3nncn3n2)CC1,Percent Effect,10 µM,55.98%
c1ccc(CCN2CCN(c3ccc4nncn4n3)CC2)cc1,Percent Effect,10 µM,-2.806%
c1ccc(CCCN2CCN(c3ccc4nncn4n3)CC2)cc1,Percent Effect,10 µM,-24.8%
FC(F)(F)COCCN1CCN(c2ccc3nncn3n2)CC1,Percent Effect,"30 µM, 30.03 µM",29.6%
c1ccc(OCCCN2CCN(c3ccc4nncn4n3)CC2)cc1,Percent Effect,"30 µM, 30.03 µM",53.47%
c1ccc(CCN2CCN(c3ccc4nncn4n3)CC2)nc1,Percent Effect,"30 µM, 30.03 µM",14.18%
COCCN1CCC2(CC1)CC(NC(=O)CN(C)C)c1ccccc1O2.O=C(O)C(F)(F)F.O=C(O)C(F)(F)F (stereo not given),Percent Effect,"30.3 µM, […]",-3.899%
CNC(=O)[C@H]1C[C@@H]2CN(C(=O)c3ccncc3)C[C@@H]2N1S(C)(=O)=O.O=C(O)C(F)(F)F,Percent Effect,"30.3 µM, […]",-12.29%
Cc1cnc(N2CCc3cc(C(=O)O)c(N(C)C)nc3CC2)nc1.O=C(O)C(F)(F)F,Percent Effect,"30.3 µM, […]",-16.6%
O=C(NCC1CCN(CCc2ccccc2)C1)c1cc(Cl)c[nH]1 (stereo not given),Percent Effect,"30 µM, 30.03 µM",-9.095%
COC(=O)c1ccc(N2CCN(C(=O)c3ccco3)C(C)C2)cc1 (stereo not given),Percent Effect,"30.3 µM, […]",90.39%
COC(=O)c1ccc(N2CCN(C(=O)c3cc(C)no3)C(C)C2)cc1 (stereo not given),Percent Effect,"30.3 µM, […]",29.28%
COC(=O)c1ccc(N2CCN(C(=O)C3CCC3)C(C)C2)cc1 (stereo not given),Percent Effect,"30 µM, 30.03 µM",50.56%
COC(=O)c1ccc(N2CCN(C(=O)C3CC3)C(C)C2)cc1 (stereo not given),Percent Effect,"30 µM, 30.03 µM",-2.442%
CCC(=O)N1CCN(c2ccc(C(=O)OC)cc2)CC1C (stereo not given),Percent Effect,"30 µM, 30.03 µM",6.915%
COC(=O)c1ccc(N2CCN(C(=O)c3ccncc3)C(C)C2)cc1 (stereo not given),Percent Effect,"30 µM, 30.03 µM",41.83%
Cl.Nc1nc(Nc2ccccc2)cc(N2CCNCC2)n1,Percent Effect,"30.3 µM, […]",-11.41%
same,Percent Effect,"10 mM, 10 mM as filed; unlikely as a test dose",-70.99%
O=C(c1cccs1)N1CCN(CC2CC2)c2ncccc2C1,Percent Effect,"30 µM, 30.03 µM",-33.24%
Cn1cccc1C(=O)N1CCN(CC2CC2)c2ncccc2C1,Percent Effect,"30 µM, 30.03 µM",57.2%
CN1CCN(C(=O)c2cccn2C)Cc2cccnc21,Percent Effect,"30.3 µM, […]",-5.91%
Cc1nc(C(=O)NS(=O)(=O)c2cccc(C#N)c2)cs1,Percent Effect,"30.3 µM, […]",2.101%
COCC1c2c(cnn2CC2CC2)CCN1Cc1ccc(C)o1.O=C(O)C(F)(F)F.O=C(O)C(F)(F)F (stereo not given),Percent Effect,"30.3 µM, […]",-1.349%
O=C(NCc1nn(-c2ccccc2)c2c1CCC2)N1CCCC(O)C1 (stereo not given),Percent Effect,10 µM,-55.19%
O=C(NCC1CCCN(C(=O)NCCc2ccccc2)C1)c1ccco1 (stereo not given),Percent Effect,"30.3 µM, […]",15.56%
O=C(NCCc1ccn(-c2ccccc2)n1)N1CCCC(CO)C1 (stereo not given),Percent Effect,10 µM,104%
CCOC1CCN(C(=O)NCCc2ccn(-c3ccccc3)n2)CC1,Percent Effect,10 µM,-34.62%
O=C(NCCC1Cc2ccccc2C1)N1CCCC(O)C1 (stereo not given),Percent Effect,"30.3 µM, […]",-66.43%
COc1ccccc1CNC(=O)N1CCCC(CO)C1 (stereo not given),Percent Effect,"30 µM, 30.03 µM",-45.66%
O=C(NCCc1ccn(-c2ccccc2)n1)N1CCCC(O)C1 (stereo not given),Percent Effect,10 µM,103.1%
CCOC1CCCN(C(=O)NCCc2ccn(-c3ccccc3)n2)C1 (stereo not given),Percent Effect,"30 µM, 30.03 µM",99.66%
